# NS1 function inh: influenza NS1 inhibition. Potency, µM (top dose mostly 46.1 µM), inactives show at the top dose activity, positive = more growth. actives 0.4% (n = 270,000). AID 2326; calls by dose curve; also: potency is read from the fitted curve at half-maximal effect; actives are rising curves; nearly all actives have a fitted effect of over 50% in size
#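 OD600 was taken as the measure of yeast growth restored by compound in an NS1-expressing S. cerevisiae strain. Cells had been washed out of glucose medium and diluted 1:100 into galactose -URA medium, pH 6.0.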
# Pf growth 96h: inhibits malaria parasite growth, 96 h | P. falciparum luciferase reporter growth, 96 h | Potency, µM (series often up to 28.7 µM), inactives show top-dose activity change, negative = inhibition, actives largely listed as inhibitors | actives 6.9% (n = 320,000) | AID 504834; also: potency is read from the fitted curve at half-maximal effect; % is scaled to controls: 0 for no effect and ±100 for the full control effect
#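 Erythrocytes infected with luciferase-expressing P. falciparum were dispensed at 2% hematocrit and 0.05% parasitemia (final), then incubated with compounds 96 hours at 37 C in 5% CO2. Luminescence after detection reagent addition reported growth.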
# Pf growth 48h: P. falciparum growth inhibition at 48 hours (one generation); Potency, µM (doses to about 28.7 µM), for the others: top-dose activity change, negative = inhibition, actives largely listed as inhibitors; P. falciparum luciferase growth in erythrocytes, 48 h; AID 504832; actives 5.9% (n = 310,000); also: potency is read from the fitted curve at half-maximal effect; % is scaled to controls: 0 for no effect and ±100 for the full control effect
#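 Cell-based growth assay: transgenic P. falciparum expressing firefly luciferase, cultured in red cells within RPMI 1640 containing 0.5% w/v Albumax, 24 mM bicarbonate and gentamycin. A drop in luciferase activity indicates inhibition.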
# Sm TGR inh: S. mansoni TGR enzyme inhibition; Q962Y6; actives 3% (n = 360,000); purified TGR, DTNB reduction, TNB absorbance 405 nm; AID 485364; Potency, µM (top dose mostly 114 µM), for the others: top-dose activity change, negative = inhibition, actives largely listed as inhibitors; also: potency is read from the fitted curve at half-maximal effect; % is scaled to controls: 0 for no effect and ±100 for the full control effect; nearly all actives have a fitted effect of over 60% in size
#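 TGR 20 nM + NADPH 100 uM (dispensed conc.), cpd preinc 15 min RT; start with NADPH (500 uM addition) then DTNB (15 mM addition). Kinetic TNB absorbance, 405 nm filter. Four-parameter Hill fit across titration.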
# CHX counter: counter-screen for Shiga toxin inhibitors: cycloheximide protein synthesis inhibition | max response, % | cell reporter, cycloheximide protein synthesis inhibition counterscreen | actives 12% (n = 300,000); in the data active = max response mostly above about 13%, no sharp cut-off; inactive = mostly below about 14%; also: read at 38.3 µM for the half of the compounds with a filed dose; 0% is about no effect
# Shiga inhibitor: blocks Shiga toxin action in Vero cells | inhibition, % at 38.7 µM | Vero cells, Shiga toxin protein synthesis inhibition reporter | actives 9.2% (n = 290,000); in the data active = inhibition mostly above about 28%, no sharp cut-off; inactive = mostly below about 43%; also: 0% is about no effect
# * = called active by the depositor; i = inactive; ? = inconclusive; . = no result shown; + = active, no number; [ ] = remark or other dose. This is a sample that favours compounds with a hit; in the whole collection about 21% have one here. Unless noted, calls follow the shape of the dose curve; as a rule, active = well fitted curve in the direction sought with a large enough effect; inconclusive = small, poorly fitted or top-dose-only effect, or another doubt; inactive = no such curve, though single readings can be large; an effect the other way counts as inactive or inconclusive.
SMILES,NS1 function inh,Pf growth 96h,Pf growth 48h,Sm TGR inh,CHX counter,Shiga inhibitor
CC(C)C(=O)N1CCC2(CC1)Oc1ccc(Cl)cc1C(=O)C21CC(c2ccccc2)=NO1 (centres undefined),-8%,?,?,-18%,-4,4
COc1ccc2[nH]c(=O)c(CN(C3CCCCC3)C(c3nnnn3Cc3ccco3)C(C)C)cc2c1 (centres undefined),11%,42%,13µM*,13µM*,-3,20
Cc1cc(NC(=O)CN2C(=O)NC3(CCCCC3C)C2=O)no1 (centres undefined),16%,?,6%,2%,-2,-7
CCN(CC(=O)Nc1cccc(S(=O)(=O)N(C)c2ccccc2)c1)Cc1ccccc1,.,10µM*,?,-1%,.,.
CC(C)CN(CC#N)CC(C)C,3%,.,.,.,.,.
Cc1cccc(Nc2cc(C)nc3nc(Cc4ccc(Cl)cc4)nn23)c1,.,.,.,-1%,.,.
CCC1Oc2ccc(C)cc2N(CC(=O)NCCc2ccccc2)C1=O (centres undefined),.,.,.,5%,.,.
COc1ccccc1CCNC(=O)C(=O)Nc1cc2c3c(c1)CC(=O)N3CCC2,.,1µM*,1.2µM*,2%,.,.
COc1ccc(Cl)cc1C(=O)Nc1ccc2c(c1)OCO2,-87%,.,46%,7%,44*,87*
COC(=O)CSc1ccc(S(=O)(=O)N2CCOCC2)cc1[N+](=O)[O-],-6%,10µM*,20%,-4%,-1,-12
Cc1cc(OC(C)C(=O)NCc2ccccn2)c2c(C)c(Cc3ccccc3)c(=O)oc2c1 (centres undefined),4%,-10%,?,-9%,-3,6
Cc1ccc(CC(=O)NCc2nc(-c3cccc(C)c3)no2)cc1,.,.,.,6%,.,.
CCC(C)NC(=O)CCC(=O)N1Cc2ccccc2Oc2ncccc21 (centres undefined),.,.,.,31%,.,.
Cc1ccc(S(=O)(=O)NCC(=O)OCc2nnc(-c3ccccc3)o2)cc1C,-84%,.,20%,-29%,20*,13
C[C@@H](C(=O)Nc1ccc2c(c1)OCO2)n1c(=O)[nH]c2ccccc2c1=O,8%,?,-41%,-23%,14,29*
COCCN1C(=O)c2cc(C(=O)Nc3ccc(C)c(F)c3)ccc2C1Nc1ccc(C)c(F)c1 (centres undefined),23%,?,?,-12%,32*,94*
CN(C(=O)c1cc2c(s1)-c1ccccc1S(=O)(=O)C2)c1ccccc1,-11%,?,9.3µM*,1%,9,42
C#CC[N+]1(CC#Cc2ccccc2)CCOCC1,-8%,-14%,.,-33%,16*,26
COc1ccc(CN2CCN(C(=O)c3ccco3)CC2)cc1OCc1ccccc1,-3%,0.093µM*,?,2%,-1,-4
Cc1cc(-c2ccccc2)n(-c2cc(N/N=C/c3ccccc3O)ncn2)n1,?,-11%,13µM*,2%,-3,-18
COc1ccc(C2/C=C\CN(C(=O)C3CCCC3)CC(=O)N2Cc2ccc(F)cc2)cc1 (centres undefined),-1%,?,?,41%,-7,2
COC(=O)c1ccccc1NC(=O)NCCc1ccccc1OC,-3%,32%,154%,-3%,28*,83*
Cc1ccc(NC(=O)/C(=C/c2cccs2)NC(=O)c2ccco2)cc1,2%,?,?,-2%,-10,-12
CCOc1c(Cl)cc(/C=N/NC(N)=S)cc1OC,4%,-15%,-18%,-2%,-1,15
COc1cccc(CN(C)C(=O)c2cc(COc3ccc(-n4cncn4)cc3)on2)c1,-22%,-18%,?,-16%,-3,-4
SMILES,NS1 function inh,Pf growth 96h,Pf growth 48h,Sm TGR inh,CHX counter,Shiga inhibitor
CN(C)c1ccc(CNC(=O)c2cccc(NC(=O)N3CCSc4ncccc43)c2)cc1,.,.,.,-1%,.,.
COC(=O)Nc1ccc(Oc2ccccc2)cc1,-43%,?,18%,8%,9.6*,24
COc1ccc(S(=O)(=O)NNC(=S)NCCc2ccccc2)c(OC)c1,-2%,?,20%,5.6µM*,-2,-7
COc1ccc(Cl)cc1NC(=O)C1CCN(C(=O)Nc2ccccc2)CC1,.,?,?,-4%,.,.
CCOC(=O)COc1ccc([N+](=O)[O-])cc1-c1ccnc2cc(-c3ccc(Cl)cc3)nn12,.,.,.,5%,.,.
CC1Oc2ccccc2N(CC(=O)NC2CCCC2)C1=O (centres undefined),9%,19%,14%,-8%,-2,-6
Cc1cccc(NC(=O)CSc2ccc(-c3ccc4c(c3)OCO4)nn2)c1C,8%,28%,6%,4%,1,22
CCOC(=O)c1c(C)[nH]c(C)c1S(=O)(=O)N(C)CC(=O)N1CCN(c2cccc(C)c2C)CC1,.,.,.,14%,.,.
Cc1ccc(/C=N/N=C/c2ccc(C)cc2)cc1,2%,?,?,-1%,37*,74*
COc1cc(NC(=O)Cn2ncc3c([nH]c4ccc(C)cc43)c2=O)cc(OC)c1OC,.,.,.,0%,.,.
O=C(N/N=C/c1ccncc1)c1ccccc1OCc1ccc(Br)cc1,-2%,1.9µM*,-62%,-7%,-1,-2
COc1ccc(-c2nsc3c(SCc4ccccc4)ncnc23)cc1,19%,1.9µM*,19%,16%,20*,+
Cc1cc(C)cc(NC(=O)CN2C(=O)c3ccccc3Sc3ccc(C(=O)N4CCCC4)cc32)c1,.,.,.,-2%,.,.
CCOC(=O)c1nc(N/N=C/c2ccccc2)sc1Br,-4%,?,17%,-24%,13*,21
COC(=O)CSc1nnc(-c2ccoc2C)n1-c1ccc(C)cc1,-9%,.,-5%,-1%,-2,-2
COc1ccc([C@]23Cc4cc(OC)c(OC)cc4C(O2)C2=C(CCCC2=O)O3)cc1,2%,?,?,3.5µM*,12,i
COc1ccccc1CNS(=O)(=O)c1ccc(-c2cc(C(F)(F)F)on2)s1,.,.,.,17%,.,.
CCOc1ccc(C2OC(=O)Cc3cc(OC)c(OC)cc32)cc1 (centres undefined),4%,1.2µM*,?,-15%,-4,-13
Cc1cc(/C=C(/C#N)C(=O)Nc2ccccc2)c(C)n1-c1cccnc1,-13%,?,80%,-25%,43*,51
CCOc1ccc(Nc2c(S(=O)(=O)c3ccc(C)cc3)cnc3cc(OC)c(OC)cc23)cc1,.,.,.,0%,.,.
Cc1c(Cl)cccc1Nc1nc(N)nc(CSC(=S)N2CCOCC2)n1,.,?,8%,-13%,39*,76
O=C(CCNC(=O)c1ccc(Cl)cc1)NCC(c1ccco1)N1CCCCC1 (centres undefined),.,4.7µM*,?,-18%,.,.
Cc1ccc(C(=O)N/N=C/c2ccc(-c3ccc(Br)cc3[N+](=O)[O-])o2)o1,4%,?,9.3µM*,50µM*,18*,25
